These results are taken from ChEMBL document CHEMBL4888484, “Replenishing the malaria drug discovery pipeline: Screening and hit evaluation of the MMV Hit Generation Library 1 (HGL1) against asexual blood stage Plasmodium falciparum ,using a nano luciferase reporter read-out” (2022).

Among all 4,800 compounds or so, about 410 (8.5%) showed an effect of 50% or more. Many of the other results were omitted from the sample, so strong results are more common in it than they were.

For the test, the system named is Plasmodium falciparum. Nature of the test: Confirmatory screen in NF54 pLDH assay, in single point, at 2uM, 72h. The class given is functional, Erythrocyte. The following applies: timepoint 72 hour.
Take `OC(CC(Nc1ccc(Cl)cc1)c1ccccc1)c1ccccc1` (stereo not drawn): the % Inhibition (in general, the change of the read-out against control, counted positive when it falls) turned out to be -7%.
To `COc1cc(C)c2[nH]c3c(c(=O)c2c1)CN(CC(=O)Nc1ccc(C)c(F)c1)CC3` belongs 8%; to `CC(=O)N(C)CC(=O)Nc1ccccc1NCC1CCCCC1`, 12%.
To `CC(=O)c1cc(-c2cc(O)cc(CC[C@H]3CCCCN3)c2)ccc1O` belongs 85%; to `O=C(COc1ccc(Cl)cc1)N[C@H](CO)CC1CCCC1`, 4%; to `Cc1cc(C)n(-c2ccc(N3CC4CCC3C4)nc2)n1` (stereo not drawn), -2%.
Under `O=C(N[C@H](c1ccccc1)C1CC1)C(c1ccccc1)c1ccccc1` stands 11%; under `COc1cc(-c2nc3ccccc3s2)ccc1OCc1cccc2ccccc12`, 0%.
With `COc1ccc2c(O)cc(-c3ccccc3)nc2c1`, the “% Inhibition” value is on record as 1%.
To `O=C(Nc1ccn(Cc2cccnc2)n1)c1ccc(-c2ccccc2F)o1` belongs 6%; to `Clc1cccc(CNCCCNc2ccncc2)c1Cl`, 95%.
Take `Cc1ccc(NC(=O)Nc2c(C3=CCCCC3)c(C)nn2C)cc1C`: the “% Inhibition” value is -13%.
Under `Brc1cnn(Cc2cnc(NC3C4CCOC4C34CCC4)s2)c1` (stereo not drawn) stands 4%; under `CCn1ncc2ccc(N[C@@H](C)C3(O)CCOCC3)cc21`, 12%.
Under `Oc1nc(N2CCOC3(CCCC3)C2)ncc1F` stands 53%.
Consider `O[C@H]1CNCC[C@@H]1Nc1cc(-c2ccccc2)nc2ccccc12`, for which the “% Inhibition” value is recorded as 76%.
To `O=C(NCCN1CCCC1)c1cc2n(n1)CCN(Cc1cccc(F)c1)C2=O` belongs -27%.
Under `COc1cccc(-c2nn(-c3nc(-c4ccccc4)cc(C(F)(F)F)n3)c(-c3cccc(OC)c3)c2Cl)c1` stands 35%; under `O=C(Nc1cnc2ccccc2c1)c1ccccc1C(=O)c1ccc(F)cc1`, 94%.
In the case of `COc1ccc(S(=O)(=O)N(c2onc(C)c2Cl)S(=O)(=O)c2ccc(OC)c(OC)c2)cc1OC`, the “% Inhibition” value is listed as 4%.
With `Cc1cccc(OC(=O)O[C@H]2c3nccnc3C(=O)N2c2ccc(Cl)cn2)c1`, the “% Inhibition” value is 16%.
Turning to `CCOC(=O)c1ncn(C2CCN(C(=O)c3cccc(Cn4ccnc4)c3)CC2)c1N`, the “% Inhibition” value stood at 5%.
Under `CCOc1ccc(C/C(=C/N)c2nc(-c3ccc(Cl)cc3)cs2)cc1` stands 15%; under `O=C1Nc2ccc(Br)cc2C1=O`, 13%; under `Cc1sc(NC(N)=O)nc1Cc1ccccc1`, 10%.
Under `Cc1ccnc(-c2noc(Cn3c(=O)c(C)cn(C)c3=O)n2)c1` stands 4%; under `O=c1[nH]cnc2c1nc(N1CCCCC1)n2C1OC(CO)C(O)C1O` (stereo not drawn), 3%; under `O=C(Cn1cnc2ccc(Cl)cc2c1=O)NCc1ccc2c(c1)OCO2`, -5%.
To `Cc1ccc(CCNC(=O)c2ccc(-c3nc(CS(=O)(=O)c4ccc(C)cc4)c(C)o3)cc2)cc1` belongs -23%.
In the case of `O=C(Nc1onc2c1CCC2)c1ccc2ccccc2c1`, the “% Inhibition” value is reported as 41%.
Under `c1ccc(N2CCN(CCN[C@H]3CCc4cc5c(cc43)CCC5)CC2)cc1` stands 9%; under `CCCN1CCC(NCc2ccc(-c3cccc(Cl)c3Cl)o2)CC1`, 98%.
On to `CCC(=O)N1CCC(Nc2cccc(-c3nc(C4CC4)n[nH]3)c2)CC1`, for which the “% Inhibition” value was found to be -24%.
As for `O=C(NC[C@H](O)c1ccc(Cl)s1)c1ccsc1`, the “% Inhibition” value is listed as 2%.
`Cc1cccc(CNC(=O)NC2CCOC2c2ccc(Cl)cc2)n1` (stereo not drawn): the “% Inhibition” value is recorded as -15%.
Under `CCc1ccc(NC(=O)[C@H]2CCCN(c3nc4cccnc4n(Cc4ccccc4)c3=O)C2)cc1` stands -14%; under `COc1ccc(C(=O)CN2C=CCC=C2c2nc(-c3ccc(Cl)cc3)cs2)cc1`, 73%.
Consider `COc1ccc(S(=O)(=O)N2CCN(S(=O)(=O)c3ccc(OC)cc3)C2)cc1`, for which the “% Inhibition” value is -2%.
To `O=C1c2ccccc2C(=O)N1Cc1cnn(CC(F)F)c1` belongs 12%; to `CN1c2ccccc2C(=O)N[C@@H]1c1ccccc1OCc1ccccc1`, -4%.
Under `CC(=O)Nc1ncc(Br)cc1C` stands 3%.
In the case of `C[C@@H](CNS(=O)(=O)c1ccco1)N(C)S(=O)(=O)c1ccco1`, the “% Inhibition” value is reported as 4%.
To `Cc1cccn2cc(CN(C)[C@H](c3ccccn3)C3CC3)nc12` belongs 4%; to `NC(=O)c1ccc(C(F)(F)F)n(CC(=O)N(Cc2ccc(F)cc2)C2CCCCC2)c1=O`, -6%; to `O=C(CC(F)(F)F)NCc1ccccn1`, -21%.
To `CCOc1cc(-c2cc(-c3ccccc3O)nc3ccc4ccccc4c23)cc(Br)c1O` belongs 92%.
To `Cc1nn(C)c(Cl)c1CNCc1ccc(N2CCCCC2)nc1` belongs -13%.
For the compound `COc1cc(OC)cc(C(=O)Nc2ccc3nc(N4CCC(C)CC4)cc(C)c3c2)c1`, the “% Inhibition” value worked out at 40%.
For the compound `Cc1cc(OC[C@@H](O)CNC(C)(C)CC(C)(C)C)cc(C)c1Cl`, the “% Inhibition” value is reported as 57%.
As for `O=C1c2[nH]nc(-c3cccs3)c2[C@@H](c2cccc(O)c2)N1c1nccs1`, the “% Inhibition” value is recorded as 5%.
As for `C[C@H](Oc1ccc(F)cc1)C(=O)N1CCC(c2nc3cc(Cl)ccc3s2)CC1`, the “% Inhibition” value turned out to be -1%.
In the case of `COc1ccc(-c2cc(C(F)(F)F)nc(-n3nc(-c4cccc(OC)c4)c(Cl)c3-c3cccc(OC)c3)n2)cc1`, the “% Inhibition” value turned out to be 92%.
For the compound `CC(=O)N1C(C(=O)O)Cc2c([nH]c3ccccc23)C1c1ccc2c(c1)OCO2` (stereo not drawn), the “% Inhibition” value was 5%.
To `Cc1ccc(-n2nc(C)cc2NC(=O)CN2CCCN(c3ccc(C(F)(F)F)cn3)CC2)cc1` belongs 9%.
For `COc1ccc(-c2cc3nn(CC(=O)NCCC(C)C)c(=O)n3c(C)n2)cc1`, the “% Inhibition” value is given as 1%.
With `Cc1nn(C)c(N)c1C(=O)N(C1CCC1)C1CCC1`, the “% Inhibition” value is recorded as -16%.
Under `CN(C)Cc1ccc(NC(=O)c2cc(F)cc3c(=O)c4cc(F)ccc4[nH]c23)cc1` stands 95%; under `COc1ccc(-n2ncc(Oc3cccc(C)c3)c(Nc3cccc(C(=O)NCc4ccc(F)cc4)c3)c2=O)cc1`, 30%.
In the case of `Cc1cc(CS(=O)(=O)[C@@H](C)C(=O)NCC(C)C)on1`, the “% Inhibition” value was 12%.
To `Cc1ccc(NC(=O)c2c(C)nc3sc(C(=O)NCc4ccccc4)c(N)c3c2-c2cccs2)c(C)c1` belongs 11%; to `CC(C)c1c2cc3c(cc2nn1-c1ccccc1)OCCO3`, -11%.
As to `O=C(Nc1cccc2cccnc12)c1cncc(Br)c1`, the “% Inhibition” value is listed as -8%.
To `O=S1(=O)CCN(OCc2ccc(Cl)cc2)CC1` belongs 15%.
